Measurements as given in PubChem BioAssay (Tox21).
Results filed as inconclusive are left out. Calls of active or inactive are those of the source. Unless noted, the call rests on the fitted dose curve; in most records, active means well fitted curve in the direction sought with a large enough effect in the repeat runs; inconclusive means weak or mixed curves; inactive means no such curve, though single readings can be large; an effect the other way counts as inactive or inconclusive.

Experiments:
[1] = qHTS assay to test for compound auto fluorescence at 535 nm (green) in HEK293 cells (AID 720680)
[2] = qHTS assay to test for compound auto fluorescence at 460 nm (blue) in HEK293 cell free culture (AID 720681)
Outline: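 Test compounds were pinned into cell-free culture medium (DMEM with 10% FBS) and fluorescence was read directly at Ex/Em 405/460 nm. Signals were expressed as fluorescence equivalents of triamterene, with DMSO vehicle as control.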

[3] = qHTS assay to test for compound auto fluorescence at 535 nm (green) in HEK293 cell free culture (AID 720682)
Outline: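 Green-label autofluorescence (485 nm excitation, 535 nm emission) measured on compound added to cell-free culture medium (DMEM, 10% FBS). Output is expressed relative to fluorescein.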

[4] = qHTS assay to test for compound auto fluorescence at 590 nm (red) in HEK293 cell free culture (AID 720683)
Outline: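 Tox21 10K library compounds were pinned into cell-free DMEM with 10% FBS and fluorescence was read at excitation 540 nm. Activity is expressed as Rose Bengal sodium equivalency.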

[5] = qHTS assay to test for compound auto fluorescence at 590 nm (red) in HepG2 cell free culture (AID 720684)
Outline: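 Red fluorescence (540 nm excitation, 590 nm emission) was measured after compound transfer into cell-free MEM supplemented with 10% FBS. Values are equivalencies against Rose Bengal sodium.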

[6] = qHTS assay to test for compound auto fluorescence at 460 nm (blue) in HepG2 cell free culture (AID 720685)
Outline: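 Compound (23 nL) or DMSO pinned into cell-free MEM with 10% FBS; blue fluorescence read at 405/460 nm excitation/emission, expressed as auto-fluorescence equivalency to triamterene.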

[7] = qHTS assay to test for compound auto fluorescence at 535 nm (green) in HepG2 cell free culture (AID 720686)
[8] = qHTS assay to test for compound auto fluorescence at 460 nm (blue) in HepG2 cells (AID 720687)
Outline: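 Cells (2,000/well in MEM with 10% FBS) attached overnight at 37 C, then were exposed to compound or DMSO for 1 hr at 37 C, 5% CO2. Fluorescence read at Ex/Em 405/460 nm, expressed as triamterene-equivalent signal.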

[9] = target: Glucocorticoid receptor (Homo sapiens) (UniProt P04150); experiment: qHTS assay to identify small molecule agonists of the glucocorticoid receptor (GR) signaling pathway (AID 720691; active means well fitted activation curve with a large enough effect in the signal ratio in the repeat runs, not every such curve was filed as active; the % refers to the signal ratio)
Outline: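 GR-bla HeLa cells (beta-lactamase reporter under glucocorticoid response element) were plated 4 h at 37 C/5% CO2, given compounds in DMSO, and incubated 18 h at 37 C. LiveBLAzer B/G FRET substrate was added for 2 h at room temperature, then fluorescence intensity read.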

[10] = target: Glucocorticoid receptor (Homo sapiens) (UniProt P04150); experiment: qHTS assay to identify small molecule antagonists of the glucocorticoid receptor (GR) signaling pathway (AID 720692; active means well fitted inhibition curve with a large enough effect in the signal ratio in the repeat runs, not every such curve was filed as active; the % refers to the signal ratio)
Outline: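 GR-bla HeLa cells (beta-lactamase reporter under glucocorticoid response element) were pre-plated 4 h at 37 C, treated with compounds plus 5 nM dexamethasone (final) for 18 h, then read by LiveBLAzer B/G FRET fluorescence after 2 h.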

[11] = qHTS assay to identify small molecule antagonists of the glucocorticoid receptor (GR) signaling pathway - cell viability counter screen (AID 720693); further: nearly all actives have a fitted effect of over 55% in size
[12] = qHTS assay for identifying genotoxic compounds that show differential cytotoxicity against isogenic chicken DT40 cell lines with known DNA damage response pathways - wild type cell line (AID 743012); further: nearly all actives have a fitted effect of over 60% in size
Outline: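 Parental DNA repair-proficient DT40 cells, 300 per well, were pre-incubated ~0.5 h at 37 C/5% CO2, pin-dosed with compounds in DMSO, then incubated 40 h. Viability was read as CellTiter-Glo luminescence after 30 min at room temperature.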

[13] = qHTS assay for identifying genotoxic compounds that show differential cytotoxicity against isogenic chicken DT40 cell lines with known DNA damage response pathways - Rad54/Ku70 mutant cell line (AID 743015); further: nearly all actives have a fitted effect of over 60% in size
[14] = qHTS assay to identify small molecule antagonists of the androgen receptor (AR) signaling pathway - cell viability counter screen (AID 743033; further: nearly all actives have a fitted effect of over 45% in size)
[15] = qHTS assay to identify small molecule antagonists of the androgen receptor (AR) signaling pathway using the MDA cell line - cell viability counter screen (AID 743041; further: nearly all actives have a fitted effect of over 45% in size)
Outline: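 MDA-kb2 AR-luc human breast carcinoma cells (MMTV-luciferase, AR/GR responsive) were treated with compounds plus R1881 agonist for 16 h at 37 °C. Viability was read as CellTiter-Fluor fluorescence in the same wells as the reporter assay.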

[16] = qHTS assay for identifying genotoxic compounds that show differential cytotoxicity against isogenic chicken DT40 cell lines with known DNA damage response pathways - Rev3 mutant cell line (AID 743014); further: nearly all actives have a fitted effect of over 55% in size
[17] = target: Androgen receptor (Homo sapiens) (UniProt P10275); experiment: qHTS assay to identify small molecule agonists of the androgen receptor (AR) signaling pathway (AID 743036; active means well fitted activation curve with a large enough effect in the signal ratio in the repeat runs, with a control signal flat, not every such curve was filed as active; the % refers to the signal ratio)
Outline: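 AR-UAS-bla HEK293 cells, plated 4 h before dosing, were treated with compound for 16 h at 37C. beta-Lactamase reporter read after 2 h with LiveBLAzer B/G FRET substrate at room temperature.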

[18] = target: Androgen receptor (Homo sapiens) (UniProt P10275); experiment: qHTS assay to identify small molecule agonists of the androgen receptor (AR) signaling pathway using the MDA cell line (AID 743040; further: nearly all actives have a fitted effect of over 20% in size)
Outline: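 MDA-kb2 breast carcinoma cells stably carrying an MMTV-driven luciferase reporter (AR- and GR-responsive) were seeded and held 5 h at 37C, 0% CO2, then exposed to compounds in DMSO for 16 h. Luminescence was read 30 min after ONE-Glo addition.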

[19] = target: Androgen receptor (Homo sapiens) (UniProt P10275); experiment: qHTS assay to identify small molecule antagonists of the androgen receptor (AR) signaling pathway using the MDA cell line (AID 743042; further: nearly all actives have a fitted effect of over 55% in size)
Outline: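 MDA-kb2 cells (human breast carcinoma, stably carrying an MMTV-luciferase reporter responsive to AR and GR) were plated at 3,000 cells/well and preincubated 5 hr at 37C, then given compound plus R1881 agonist for 16 h. ONE-Glo luminescence was read.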

[20] = target: Androgen receptor (Homo sapiens) (UniProt P10275); experiment: qHTS assay to identify small molecule antagonists of the androgen receptor (AR) signaling pathway (AID 743035; active means well fitted inhibition curve with a large enough effect in the signal ratio in the repeat runs, not every such curve was filed as active; the % refers to the signal ratio)
Outline: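 HEK293 cells stably carrying a UAS-driven beta-lactamase reporter (AR-UAS-bla GripTite) were plated for 4 h at 37C, then given compound and the agonist R1881 and incubated 16 h. Reporter activity was read by LiveBLAzer B/G FRET fluorescence after 2 h at room temperature.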
On the % scale 0 is the no-effect control and ±100 the full control effect.

Chain of Androgen receptor (Homo sapiens) (P10275 whole entry, looked up): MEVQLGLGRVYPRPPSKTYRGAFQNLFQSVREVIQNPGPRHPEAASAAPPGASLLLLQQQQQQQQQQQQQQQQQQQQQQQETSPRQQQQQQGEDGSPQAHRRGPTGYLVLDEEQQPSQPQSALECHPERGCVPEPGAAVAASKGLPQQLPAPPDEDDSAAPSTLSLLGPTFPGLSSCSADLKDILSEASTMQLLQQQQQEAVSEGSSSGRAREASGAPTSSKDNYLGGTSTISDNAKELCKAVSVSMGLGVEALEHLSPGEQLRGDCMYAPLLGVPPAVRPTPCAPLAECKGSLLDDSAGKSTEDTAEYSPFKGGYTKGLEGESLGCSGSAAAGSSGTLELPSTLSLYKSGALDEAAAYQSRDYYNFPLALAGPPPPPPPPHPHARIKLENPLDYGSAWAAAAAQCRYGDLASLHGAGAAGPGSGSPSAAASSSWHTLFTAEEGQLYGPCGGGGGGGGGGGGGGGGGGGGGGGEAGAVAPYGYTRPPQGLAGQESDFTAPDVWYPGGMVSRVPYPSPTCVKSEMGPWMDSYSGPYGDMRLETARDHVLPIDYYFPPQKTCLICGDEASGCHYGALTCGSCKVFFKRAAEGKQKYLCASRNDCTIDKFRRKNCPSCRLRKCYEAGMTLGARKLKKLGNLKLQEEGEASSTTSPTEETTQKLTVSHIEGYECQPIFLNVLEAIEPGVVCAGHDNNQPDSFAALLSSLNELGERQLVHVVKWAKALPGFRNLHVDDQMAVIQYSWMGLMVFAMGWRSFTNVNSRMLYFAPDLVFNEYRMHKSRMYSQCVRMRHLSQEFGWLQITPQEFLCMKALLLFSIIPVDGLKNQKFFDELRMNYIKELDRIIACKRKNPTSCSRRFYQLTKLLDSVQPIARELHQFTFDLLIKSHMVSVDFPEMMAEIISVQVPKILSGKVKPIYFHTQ
Chain of Glucocorticoid receptor (Homo sapiens) (P04150 whole entry, looked up): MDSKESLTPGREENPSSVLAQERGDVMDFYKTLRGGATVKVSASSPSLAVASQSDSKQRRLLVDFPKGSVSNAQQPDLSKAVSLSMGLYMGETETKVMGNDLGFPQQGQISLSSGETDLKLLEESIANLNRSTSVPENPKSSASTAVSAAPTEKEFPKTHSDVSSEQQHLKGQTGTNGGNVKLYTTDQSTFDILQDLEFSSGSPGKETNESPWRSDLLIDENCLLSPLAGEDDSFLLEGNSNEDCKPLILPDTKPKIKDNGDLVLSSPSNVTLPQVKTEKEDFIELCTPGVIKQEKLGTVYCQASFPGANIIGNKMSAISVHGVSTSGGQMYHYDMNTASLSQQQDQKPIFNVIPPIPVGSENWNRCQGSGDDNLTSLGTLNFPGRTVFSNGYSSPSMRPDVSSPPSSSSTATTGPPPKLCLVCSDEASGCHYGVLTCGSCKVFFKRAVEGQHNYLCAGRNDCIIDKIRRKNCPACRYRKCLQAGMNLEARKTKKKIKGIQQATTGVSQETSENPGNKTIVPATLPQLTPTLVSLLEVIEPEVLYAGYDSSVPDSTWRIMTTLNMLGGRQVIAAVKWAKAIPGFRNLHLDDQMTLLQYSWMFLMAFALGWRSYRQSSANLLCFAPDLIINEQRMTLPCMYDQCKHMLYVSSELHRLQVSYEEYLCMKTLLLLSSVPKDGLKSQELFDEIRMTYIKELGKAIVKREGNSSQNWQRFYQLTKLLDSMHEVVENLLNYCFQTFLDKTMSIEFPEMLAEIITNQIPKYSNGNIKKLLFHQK

CC/C=C\CCOC(=O)c1ccccc1O
inactive: outcome [1] | outcome [2] | outcome [3] | outcome [4] | outcome [5] | outcome [6] | outcome [7] | outcome [8] | Potency [9] | outcome [10] | outcome [11] | Potency [12] | Potency [13] | outcome [14] | Potency [15]

OC[C@@H](O)C(O)[C@@H](O)CO (some centres not stated)
inactive: outcome [1] | outcome [2] | outcome [3] | outcome [4] | outcome [5] | outcome [6] | outcome [7] | Potency [9] | outcome [10] | outcome [11] | Potency [12] | Potency [13] | outcome [14] | Potency [15]

O=C(O)CSCC(=O)NC1CCSC1=O (configuration not stated)
inactive: outcome [1] | outcome [2] | outcome [3] | outcome [4] | outcome [5] | outcome [6] | outcome [7] | outcome [11] | Potency [12] | Potency [16] | Potency [13] | outcome [14] | outcome [17] | Potency [18] | Potency [15] | outcome [19]

COP(=O)(O)OP(=O)(O)OC
inactive: outcome [1] | outcome [2] | outcome [3] | outcome [4] | outcome [5] | outcome [6] | outcome [7] | Potency [9] | outcome [11] | Potency [12] | Potency [16] | Potency [13] | outcome [14] | Potency [15]

C=C(C)[C@@H]1CC=C(C)CC1
inactive: outcome [1] | outcome [2] | outcome [3] | outcome [4] | outcome [5] | outcome [6] | outcome [7] | outcome [8] | outcome [11] | outcome [14] | Potency [15]

Cn1c(=O)c2[nH]c(Br)nc2n(C)c1=O
inactive: outcome [1] | outcome [2] | outcome [3] | outcome [4] | outcome [5] | outcome [6] | outcome [7] | Potency [9] | outcome [10] | outcome [11] | Potency [13] | outcome [14] | Potency [15]

O=C(O)CONC(=O)c1ccccc1
inactive: outcome [1] | outcome [2] | outcome [3] | outcome [4] | outcome [5] | outcome [6] | outcome [7] | outcome [8] | outcome [11] | Potency [16] | Potency [13] | outcome [14] | Potency [15]

CCCCCc1cccc(=O)o1
inactive: outcome [1] | outcome [2] | outcome [3] | outcome [4] | outcome [5] | outcome [6] | outcome [7] | outcome [8] | outcome [11] | Potency [12] | Potency [16] | Potency [13] | outcome [14] | Potency [15]

CO[C@@]1(NC(=O)Cc2cccs2)C(=O)N2C(C(=O)O)=C(COC(N)=O)CS[C@@H]21
inactive: outcome [1] | outcome [2] | outcome [3] | outcome [4] | outcome [5] | outcome [6] | outcome [7] | outcome [8] | outcome [11] | Potency [12] | Potency [16] | Potency [13] | outcome [14] | Potency [15]

C=C(C)c1cccc(C(C)(C)N=C=O)c1
inactive: outcome [1] | outcome [2] | outcome [3] | outcome [4] | outcome [5] | outcome [6] | outcome [7] | Potency [9] | outcome [11] | outcome [14] | Potency [15]

CCCCCC/C=C/C(=O)OC
inactive: outcome [1] | outcome [2] | outcome [3] | outcome [4] | outcome [5] | outcome [6] | outcome [7] | Potency [9] | outcome [10] | outcome [11] | Potency [12] | Potency [16] | outcome [14] | Potency [15]

CC1(C)[C@H]2CC[C@](C)(C2)[C@H]1O
inactive: outcome [1] | outcome [2] | outcome [3] | outcome [4] | outcome [5] | outcome [6] | outcome [7] | outcome [11] | Potency [12] | Potency [16] | Potency [13] | Potency [15]

CC(C)(C)NC[C@H](O)COc1cccc2c1CCCC2=O
inactive: fluorescence, % of fluorescein [1] 0.0019% [at 18.6 µM] | fluorescence, % of fluorescent control [2] 0.0024% [at 18.6 µM] | activity change [3] -0.0347% [at 18.6 µM] | fluorescence, % of fluorescent control [4] -0.286% [at 18.6 µM] | fluorescence, % of Rose Bengal [5] 0.355% [at 18.6 µM] | fluorescence, % of fluorescent control [6] -0.0088% [at 18.6 µM] | fluorescence, % of fluorescein control [7] -0.0049% [at 18.6 µM] | Potency [9] | outcome [10] | outcome [11] | Potency [12] | Potency [16] | Potency [13] | Potency [15]

O=C(O)c1cc2ccccc2nc1C(=O)O
inactive: outcome [1] | outcome [2] | outcome [3] | outcome [4] | outcome [5] | outcome [6] | outcome [7] | Potency [9] | outcome [10] | outcome [11] | Potency [12] | Potency [16] | Potency [13] | outcome [14] | Potency [15]

CC(Oc1cc(Cl)ccc1Cl)C(=O)O (configuration not stated)
inactive: outcome [1] | outcome [2] | outcome [3] | outcome [4] | outcome [5] | outcome [6] | outcome [7] | Potency [9] | outcome [11] | Potency [12] | Potency [16] | outcome [14] | outcome [20] | Potency [18] | Potency [15] | outcome [19]

CC/C(C)=N\O[Si](C)(O/N=C(\C)CC)O/N=C(\C)CC
inactive: outcome [1] | outcome [2] | outcome [3] | outcome [4] | outcome [5] | outcome [6] | outcome [7] | outcome [8] | outcome [11] | Potency [12] | Potency [16] | Potency [13] | outcome [14] | Potency [15]

C#CCN[C@@H]1CCc2ccccc21
inactive: outcome [1] | outcome [2] | outcome [3] | outcome [4] | outcome [5] | outcome [6] | outcome [7] | outcome [8] | outcome [11] | Potency [12] | Potency [16] | Potency [13] | outcome [20] | outcome [17] | Potency [18] | Potency [15] | outcome [19]
